In PubChem BioAssay (Tox21):
A number with no mark means an inactive call. Results filed as inconclusive are left out. Entries that show only a call come without a potency. Activity calls are given as the source filed them. Unless noted, calls come from the whole dose curve; as a rule, active = well fitted curve in the direction sought with a large enough effect in the repeat runs; inconclusive = weak or mixed curves; inactive = no such curve, though single readings can be large; an effect the other way counts as inactive or inconclusive.

Experiments:
[1] = qHTS assay for small molecule agonists of the p53 signaling pathway (AID 651631; calls by dose curve; note: nearly all actives have a fitted effect of over 15% in size)
Summary of the method: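 Fluorescence intensity from cleaved LiveBLAzer B/G substrate (2 h, room temperature) served as the signal. Beforehand, HCT-116 reporter cells bearing p53 response elements were treated 16 h at 37 °C with DMSO-dissolved compounds.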

[2] = qHTS assay for small molecule agonists of the p53 signaling pathway - cell viability (AID 651633; calls by dose curve;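 note: p53RE-bla HCT reporter cells with a stable beta-lactamase p53 reporter; series mostly up to about 83 µM; nearly all actives have a fitted effect of over 30% in size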)
Summary of the method: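 p53RE-bla cells, seeded at 4,000 per well and rested 5 h at 37 C/5% CO2, received compounds in DMSO for 16 h at 37 C. CellTiter-Glo was then added, and luminescence was read after 30 min at room temperature to gauge cytotoxicity.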

[3] = qHTS assay for small molecules that induce genotoxicity in human embryonic kidney cells expressing luciferase-tagged ATAD5 - cell viability (AID 651634; calls by dose curve; note: nearly all actives have a fitted effect of over 25% in size; note: potency is the fitted concentration of half-maximal effect)
Summary of the method: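 Fluorescence from CellTiter-Fluor, reporting protease activity within live cells, served as the viability read-out. HEK293T cells carrying luciferase-tagged ATAD5 had been treated with compound for 15.5 hr at 37C.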

[4] = qHTS assay for small molecule disruptors of the mitochondrial membrane potential - cell viability (AID 720634; calls by dose curve;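 note: human HepG2 liver cancer cells; series mostly up to about 83 µM; nearly all actives have a fitted effect of over 20% in size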)
Summary of the method: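 Cells: HepG2, 2,000/well, attached overnight. Compound 1 hr, 37 C/5% CO2. +m-MPI dye, +CellTiter-Glo 30 min RT. Readout: luminescence (ATP).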

[5] = qHTS assay for small molecule disruptors of the mitochondrial membrane potential (AID 720635); note: potency is the fitted concentration of half-maximal effect
Summary of the method: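 HepG2 cells (2,000/well) attached overnight at 37C, then took compound for 1 hr at 37C, 5% CO2. Mito-MPS dye was added for 30 min; fluorescence was read at 490/535 nm (monomers) and 540/590 nm (aggregates).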

[6] = qHTS assay to test for compound auto fluorescence at 590 nm (red) in HepG2 cells (AID 720674)
Summary of the method: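 Compound auto-fluorescence is scored relative to Rose Bengal sodium, measured at 540/590 nm in live HepG2 cultures after 1 hr compound contact (37 C, 5% CO2).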

[7] = qHTS assay to test for compound auto fluorescence at 535 nm (green) in HepG2 cells (AID 720675)
[8] = qHTS assay to test for compound auto fluorescence at 460 nm (blue) in HEK293 cells (AID 720678)
Summary of the method: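 After cell attachment (4-5 hr, 37C), compounds were pinned onto HEK293 monolayers in 10% dialyzed FBS medium. The blue channel (405/460 nm) was read following overnight culture. Equivalency was calculated against triamterene.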

[9] = qHTS assay to test for compound auto fluorescence at 590 nm (red) in HEK293 cells (AID 720679)
Summary of the method: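 Plates of HEK293 cells (10% dialyzed FBS) are treated with 23 nL compound or DMSO vehicle after a 4-5 hr attachment period, incubated overnight at 37C, and read for red fluorescence at 540/590nm.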

[10] = qHTS assay to test for compound auto fluorescence at 535 nm (green) in HEK293 cells (AID 720680)
[11] = qHTS assay to test for compound auto fluorescence at 460 nm (blue) in HEK293 cell free culture (AID 720681)
Summary of the method: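 Test compounds were pinned into cell-free culture medium (DMEM with 10% FBS) and fluorescence was read directly at Ex/Em 405/460 nm. Signals were expressed as fluorescence equivalents of triamterene, with DMSO vehicle as control.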

[12] = qHTS assay to test for compound auto fluorescence at 535 nm (green) in HEK293 cell free culture (AID 720682)
Summary of the method: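 Intrinsic compound fluorescence is measured in culture medium containing 10% FBS, with excitation at 485 nm and detection at 535 nm, referenced to fluorescein.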

[13] = qHTS assay to test for compound auto fluorescence at 590 nm (red) in HEK293 cell free culture (AID 720683)
Summary of the method: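 Tox21 10K library compounds were pinned into cell-free DMEM with 10% FBS and fluorescence was read at excitation 540 nm. Activity is expressed as Rose Bengal sodium equivalency.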

[14] = qHTS assay to test for compound auto fluorescence at 590 nm (red) in HepG2 cell free culture (AID 720684)
Summary of the method: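 Measured in medium alone (MEM containing 10% FBS) following pintool addition of compound; emission at 590 nm with 540 nm excitation, referenced to Rose Bengal sodium.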

[15] = qHTS assay to test for compound auto fluorescence at 460 nm (blue) in HepG2 cell free culture (AID 720685)
Summary of the method: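 Compound (23 nL) or DMSO pinned into cell-free MEM with 10% FBS; blue fluorescence read at 405/460 nm excitation/emission, expressed as auto-fluorescence equivalency to triamterene.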

[16] = qHTS assay to test for compound auto fluorescence at 535 nm (green) in HepG2 cell free culture (AID 720686)
[17] = molecular target: Glucocorticoid receptor (Homo sapiens) (UniProt P04150); assay: qHTS assay to identify small molecule antagonists of the glucocorticoid receptor (GR) signaling pathway (AID 720692; active = well fitted inhibition curve with a large enough effect in the signal ratio in the repeat runs, not every such curve was filed as active; the % refers to the signal ratio)
Chain of Glucocorticoid receptor (Homo sapiens) (P04150 whole entry, looked up): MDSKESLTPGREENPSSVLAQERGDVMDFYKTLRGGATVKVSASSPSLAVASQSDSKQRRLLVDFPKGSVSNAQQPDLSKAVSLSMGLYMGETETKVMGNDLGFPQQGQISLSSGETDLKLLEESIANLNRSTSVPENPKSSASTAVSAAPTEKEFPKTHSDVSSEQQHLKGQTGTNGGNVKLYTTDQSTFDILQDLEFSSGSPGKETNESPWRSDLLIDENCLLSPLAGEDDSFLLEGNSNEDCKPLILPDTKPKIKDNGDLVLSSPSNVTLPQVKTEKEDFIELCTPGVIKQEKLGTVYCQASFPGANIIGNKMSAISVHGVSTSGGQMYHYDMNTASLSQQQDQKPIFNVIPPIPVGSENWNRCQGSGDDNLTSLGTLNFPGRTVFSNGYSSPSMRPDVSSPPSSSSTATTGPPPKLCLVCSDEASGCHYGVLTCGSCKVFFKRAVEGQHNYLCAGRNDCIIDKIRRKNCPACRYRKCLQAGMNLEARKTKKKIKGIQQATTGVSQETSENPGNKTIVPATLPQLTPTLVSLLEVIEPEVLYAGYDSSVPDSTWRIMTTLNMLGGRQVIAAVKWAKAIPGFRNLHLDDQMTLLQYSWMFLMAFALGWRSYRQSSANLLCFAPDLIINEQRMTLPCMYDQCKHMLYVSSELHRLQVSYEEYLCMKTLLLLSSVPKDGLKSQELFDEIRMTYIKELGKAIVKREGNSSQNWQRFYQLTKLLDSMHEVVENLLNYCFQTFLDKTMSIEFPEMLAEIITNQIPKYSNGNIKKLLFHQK
Summary of the method: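 HeLa GR-bla cells; cmpd + dex 5 nM final, 18 h 37 C; LiveBLAzer B/G FRET substrate 2 h RT; fluorescence intensity read. Antagonist mode, qHTS.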

[18] = qHTS assay for small molecules that induce genotoxicity in human embryonic kidney cells expressing luciferase-tagged ATAD5 (AID 651632); note: nearly all actives have a fitted effect of over 15% in size
Summary of the method: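 ATAD5-luc HEK293T, 2,000 cells/well; cpd or DMSO pin-transferred; 16 hr, 37C/5% CO2; Amplite 30 min RT; luminescence.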

[19] = qHTS assay to test for compound auto fluorescence at 460 nm (blue) in HepG2 cells (AID 720687)
Summary of the method: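 Cells (2,000/well in MEM with 10% FBS) attached overnight at 37 C, then were exposed to compound or DMSO for 1 hr at 37 C, 5% CO2. Fluorescence read at Ex/Em 405/460 nm, expressed as triamterene-equivalent signal.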

[20] = molecular target: Glucocorticoid receptor (Homo sapiens) (UniProt P04150); assay: qHTS assay to identify small molecule agonists of the glucocorticoid receptor (GR) signaling pathway (AID 720691; active = well fitted activation curve with a large enough effect in the signal ratio in the repeat runs, not every such curve was filed as active; the % refers to the signal ratio)
Summary of the method: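 Fluorescence intensity from LiveBLAzer B/G FRET substrate (2 h, room temperature) reports beta-lactamase expression driven by the glucocorticoid response element in GR-bla HeLa cells after 18 h compound exposure at 37 C.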

Row | Compound | Potency [1] | Potency [2] | Potency [3] | Potency [4] | Potency [5] | outcome [6] | outcome [7] | outcome [8] | outcome [9] | outcome [10] | outcome [11] | outcome [12] | outcome [13] | outcome [14] | outcome [15] | outcome [16] | Potency [17] | Potency [18] | outcome [19] | outcome [20]
1 | COC1=CC(=O)O[C@@H](CCc2ccccc2)C1 | inactive | inactive | inactive | inactive | inactive | inactive | inactive | inactive | inactive | inactive | inactive | inactive | inactive | inactive | inactive | inactive | inactive |  |  | 
2 | CNP(=O)(OC)Oc1ccc(C(C)(C)C)cc1Cl (stereo unspecified) |  | inactive | inactive | inactive | inactive | inactive | inactive | inactive | inactive | inactive | inactive | inactive | inactive | inactive | inactive | inactive |  | inactive | inactive | inactive
3 | Oc1ccc(Cl)c(Cl)c1Cl |  | inactive | inactive | inactive | 4.49 µM (active) | inactive | inactive | inactive | inactive | inactive | inactive | inactive | inactive | inactive | inactive | inactive |  | inactive | inactive | inactive
4 | CN1C(=O)C(O)N=C(c2ccccc2)c2cc(Cl)ccc21 (stereo unspecified) |  | inactive | inactive | inactive |  | inactive | inactive | inactive | inactive |  | inactive | inactive | inactive | inactive | inactive | inactive |  | inactive | inactive | 
5 | Nc1ccc([N+](=O)[O-])cc1[N+](=O)[O-] |  | inactive | 15 µM (active) | inactive | 29.9 µM (active) | inactive | inactive | inactive | inactive | inactive | inactive | inactive | inactive | inactive | inactive |  |  | inactive | inactive | 
6 | CCOC(=O)[C@]1(c2ccccc2)Oc2ccccc2[C@@H]1N |  | inactive | inactive | inactive |  | inactive | inactive | inactive | inactive | inactive | inactive | inactive | inactive | inactive | inactive | inactive |  | inactive |  | 
7 | C=C(C#N)CCC#N |  | inactive | inactive | inactive |  | inactive | inactive | inactive | inactive | inactive |  | inactive | inactive | inactive | inactive | inactive | inactive | inactive | inactive | inactive
